# Compound activity (PubChem BioAssay)
# The list is not random: actives were taken first. Their share in the collection is about 7.4%.
# SMN2 splice enh = qHTS Assay for Enhancers of SMN2 Splice Variant Expression; HEK293 SMN2-luciferase splicing reporter, luminescence, 30-36 h; Potency, µM (highest dose often 46.1 µM), inactives show at the highest dose activity change, positive = activation, hits mostly activators; 2.8% of 210,000 active; AID 1458, 2008; note: % of control where 0% means no effect; nearly all actives have a fitted effect of over 55% in size
#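 HEK293 cells carry an SMN2 minigene-luciferase reporter in which exon 7 inclusion puts luciferase in frame. Cells were seeded at 2000 cells/well, attached for 10-12 hours, then exposed to compounds for 30-36 hours at 37C before ONE-Glo luminescence.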
# KinaseGlo FLuc = Counterscreen for Luciferase (Kinase-Glo TM) Inhibition. Potency, µM (top dose mostly 38.3 µM), for inactives: top-dose activity change, negative = inhibition, hits mostly inhibitors. Luciferin 4-monooxygenase (Photuris pensylvanica), Q27757. 0.28% of 200,000 active. Kinase-Glo luciferase, ATP luminescence, 8 min. AID 1379, 2008; note: % is set by controls: 0 for no effect and ±100 for the full control effect; nearly all actives have a fitted effect of over 60% in size
#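 Light output from Kinase-Glo luciferase with luciferin and 10 uM ATP in 50 mM imidazole pH 7.2, KCl, MgCl2, Tween 20, BSA; compound pin-delivered, 8-min ambient incubation, then luminescence read.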
# Rab9 prom act = qHTS Assay for Rab9 Promoter Activators. Huh7 Rab9 promoter-luciferase reporter, luminescence, 24 h. AID 485297, 2010. Potency, µM (top dose mostly 9.22 µM), inactives show top-dose activation, negative = inhibition, hits mostly activators. 2.8% of 320,000 active; note: % of control where 0% means no effect; nearly all actives have a fitted effect of over 60% in size
#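 Luciferase signal after 10 min detection reagent at ambient indicates Rab9 promoter upregulation; stably transfected Huh7 cells were treated 24 h with compound in DMSO at 37 °C, 5% CO2.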
# ELG1 genotox = qHTS screen for small molecules that induce genotoxicity in human embryonic kidney (HEK293T) cells expressing luciferase-tagged ELG1; Potency, µM (series often up to 46 µM), for the others: top-dose activity change, positive = activation, hits mostly activators; HEK293T ELG1-luciferase reporter, luminescence, 16 h; 1.3% of 330,000 active; note: % of control where 0% means no effect; nearly all actives have a fitted effect of over 60% in size
#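 HEK293T cells expressing luciferase-tagged ELG1 were exposed to compound or DMSO vehicle for 16 hr at 37 °C and 5% CO2. Luciferase activity was then measured with ONE-Glo after 30 min at room temperature.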
# FLuc counter = qHTS profiling assay for firefly luciferase inhibitor/activator using purifed enzyme and Km concentrations of substrates (counterscreen for miR-21 project). purified FLuc, Km substrates, luminescence inhibition. Potency, µM (highest dose often 57.5 µM), for the others: at the top dose activity change, negative = inhibition, most hits filed as inhibitors. 6.9% of 360,000 active;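 note: plate controls were vehicle for no effect and reference inhibitor for full effect; nearly all actives have a fitted effect of over 55% in size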
# Target sequence (P08659 whole entry, looked up): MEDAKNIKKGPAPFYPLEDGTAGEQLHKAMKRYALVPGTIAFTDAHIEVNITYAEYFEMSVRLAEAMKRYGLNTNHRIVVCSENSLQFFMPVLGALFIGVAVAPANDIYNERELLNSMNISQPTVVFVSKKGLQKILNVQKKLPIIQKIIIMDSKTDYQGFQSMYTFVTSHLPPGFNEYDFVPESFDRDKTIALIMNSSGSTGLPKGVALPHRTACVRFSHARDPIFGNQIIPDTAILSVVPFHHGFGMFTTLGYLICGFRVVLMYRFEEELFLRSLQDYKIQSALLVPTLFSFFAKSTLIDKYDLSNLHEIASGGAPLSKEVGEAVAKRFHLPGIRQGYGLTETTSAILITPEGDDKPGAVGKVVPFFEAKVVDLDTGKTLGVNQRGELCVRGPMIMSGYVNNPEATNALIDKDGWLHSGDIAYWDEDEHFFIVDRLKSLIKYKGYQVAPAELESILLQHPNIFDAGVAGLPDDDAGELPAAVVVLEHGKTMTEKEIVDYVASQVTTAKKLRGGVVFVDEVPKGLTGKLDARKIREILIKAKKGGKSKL
#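 Purified P. pyralis luciferase, 10 nM final, with Km-level 10 uM D-luciferin and 10 uM ATP in 50 mM Tris acetate pH 7.5, 10 mM Mg acetate, 0.01% Tween-20, 0.05% BSA; 6-point qHTS titration about 60 µM downward; luminescence read.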
# NPC1 promoter act = qHTS Assay for NPC1 Promoter Activators | 2.4% of 320,000 active | AID 485313, 2010 | Huh7 NPC1 promoter luciferase reporter, 24 h | Potency, µM (top dose mostly 9.22 µM), for inactives: at the highest dose activation, actives largely listed as activators; note: % of control where 0% means no effect; nearly all actives have a fitted effect of over 60% in size
#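 Huh7 cells stably carrying NPC1 promoter–luciferase, plated in Opti-MEM with 10% FBS for 2 h, were exposed to compound in DMSO for 24 h at 37 °C; luciferase reagent was added for 10 min and luminescence read.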
# * marks the source's active call; other numbers are inactive results; ? = inconclusive; . = no result given; [ ] = remark or other dose. Calls come from the whole dose curve; as a rule, active = well fitted curve in the direction sought with a large enough effect; inconclusive = small, poorly fitted or top-dose-only effect, or another doubt; inactive = no such curve, though single readings can be large; an effect the other way counts as inactive or inconclusive. Potency is the fitted concentration of half-maximal effect.
SMILES,SMN2 splice enh,KinaseGlo FLuc,Rab9 prom act,ELG1 genotox,FLuc counter,NPC1 promoter act
Cc1ccccc1OCC(=O)Nn1c(COc2ccccc2)nc2ccccc2c1=O,0%,-4%,-2%,8%,27µM*,0%
COc1cccc(NC(=O)CN(C)C(=O)c2cccnc2Sc2ccc(C)c(C)c2)c1,.,.,-4%,3%,1%,0%
Cc1cc(C)c(C#N)c(OCC(=O)c2ccc(Br)cc2)n1,-11%,6%,6%,-1%,-1%,1%
O=S(=O)(Nc1nc2c(s1)CCCC2)c1ccc2ccccc2c1,-41%,24%,-2%,-2%,1%,0%
O=C(O)c1cc(N/N=C/c2ccc(N3CCOCC3)cc2)ccc1Cl,.,.,?,?,0.6µM*,?
C/C(=N\NC(=O)c1cc(C(C)C)[nH]n1)c1ccco1,2.8µM*,8.9µM*,2.5µM*,?,12µM*,4µM*
O=P1(O)Oc2c(c(-c3ccccc3)cc3ccc4ccccc4c23)-c2c(-c3ccccc3)cc3ccc4ccccc4c3c2O1,4%,-1%,.,.,.,.
CC(NC(=O)c1ccccc1NS(=O)(=O)c1ccc(CCC(=O)O)cc1)c1ccccc1 (stereo not given),.,.,4%,3%,-1%,-1%
CCOc1ccc(CCNC(=O)CN(C)S(=O)(=O)c2cccs2)cc1OCC,.,.,0%,-1%,3%,3%
O=c1[nH]cnc2scc(-c3ccc(-c4ccccc4)cc3)c12,14µM*,-8%,1.1µM*,1.8µM*,1.2µM*,1.1µM*
CCOC(=O)c1csc(-c2ccc(OC)c(OC)c2)n1,-5%,-1%,0%,-1%,?,-1%
O=C1C(=O)N(CCN2CCOCC2)C(c2ccccc2F)/C1=C(\O)c1ccc(S(=O)(=O)N2CCOCC2)cc1 (stereo not given),.,.,-1%,1%,0%,3%
CN(C(=O)CSc1ncnc2sc(-c3ccccc3)cc12)C1CCS(=O)(=O)C1 (stereo not given),-47%,0%,9%,-6%,17µM*,-1%
Cc1c(C)c2ccc(OCC(=O)N3CCC(C(=O)O)CC3)cc2oc1=O,.,.,-1%,-1%,19µM*,-1%
CC(=NCCCN(C)C)C1=C(O)c2ccccc2C1=O,-5%,2%,9%,12%,-15%,2%
Cc1ccc(OCC(=O)N2CCCc3ccccc32)cc1,2%,0%,13%,2%,?,10%
Cc1ccc(C)n1-c1ccc(-c2ccnc(N)n2)cc1,13%,-1%,10%,?,?,-2%
Cc1nn(C(C)C(=O)NCC2CCCO2)c(C)c1[N+](=O)[O-] (stereo not given),2%,0%,4%,-3%,-1%,0%
Cc1cn(-c2ccccc2)c(C)c1/C=N\Nc1nc(N2CCOCC2)nc(N2CCOCC2)n1,0%,0%,8%,-5%,19µM*,-2%
COc1ccc2cc(-c3nc(Cl)c4c5c(sc4n3)CCCC5)c(=O)oc2c1,3%,.,.,.,?,.
O=C(OCc1ccccc1)[C@@H]1COC(c2ccc(Br)cc2)=N1,.,2%[39.9 µM],.,.,.,.
C=CCNCCCCOc1ccc(OCc2ccccc2)cc1,24%,5%,?,13µM*,17µM*,?
COc1ccc2nc(SCC(=O)NC3CCCC3)c(C)cc2c1,.,.,-17%,0%,-1%,-14%
COc1ccccc1N1CCN(C2=Nc3cccc4cccc2c34)CC1,.,0%,?,5%,3.4µM*,?
O=C(Oc1ccc(Cl)cc1)N1CCCCC1,17%,-3%,23%,16µM*,24µM*,15%
CCOC(=O)Cc1csc(N/N=C\c2ccccc2OC)n1,.,.,20%,8%,11µM*,26%
Cc1ccc(-c2ccnc(-c3ccc(O)cc3)n2)cc1,19%,-1%,22%,?,21µM*,8%
